Consider 30 compounds from PubChem BioAssay (Tox21).

Assay [1] is described as follows: qHTS assay to identify small molecule antagonists of the estrogen related receptor (ERR) signaling pathway - cell viability counter screen (AID 1224818).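 Note: series mostly up to about 46 µM; viability measured after 17.5 h of compound exposure.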 In short, it runs like this: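 Quantitative high-throughput viability counter screen in ERR cells. Compounds (DMSO) incubated 17.5 h at 37 C; read-out was CellTiter-Fluor fluorescence.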
On the technique in general: In qHTS, concentration-response curves come from the screen itself.

Assay [2] is described as follows: qHTS assay to identify small molecule antagonists of the estrogen related receptor (ERR) signaling pathway (AID 1224819; note: nearly all actives have a fitted effect of over 50% in size; note: potency is the fitted concentration of half-maximal effect). In short, it runs like this:
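ERR reporter cell line (NTP) plated at 2,000 cells/well, settled 6 h at 37C/5% CO2, then exposed to LOPAC compounds for 18 h at 37C. One-Glo luciferase luminescence read after 30 min at room temperature.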

Assay [3] can be described thus: qHTS assay to identify small molecule agonists of the estrogen related receptor (ERR) signaling pathway (AID 1224820). In short, it runs like this:
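After 6 h plating (2,000 cells/well) and 18 h compound treatment at 37 C, ERR cells were lysed with One-Glo and luminescence read after 30 min at room temperature.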

Assay [4] has as its system estrogen-related receptor alpha (ERRalpha) with PGC-1alpha coactivator, human. Kind of assay: qHTS assay to identify small molecule antagonists of the estrogen related receptor signaling pathway with the pleiotropic PPARgamma coactivator (PGC) (AID 1224821; calls by dose curve; note: nearly all actives have a fitted effect of over 50% in size; note: potency is the fitted concentration of half-maximal effect). The procedure, abridged:
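Luminescence from One-Glo luciferase reagent (30 min, room temperature) measured after 18 h compound treatment at 37 °C. Cells carry the PGC/ERR reporter and were seeded 6 h prior to dosing.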

Assay [5] in a line: qHTS assay to identify small molecule antagonists of the estrogen related receptor signaling pathway with the pleiotropic PPARgamma coactivator (PGC) cell viability counter screen (AID 1224822; note: series mostly up to about 46 µM). The procedure, abridged:
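Cytotoxicity in the PGC/ERR cell line is assessed with CellTiter-Fluor, read as fluorescence intensity 30 min after reagent addition, following 17.5 h compound treatment at 37 C.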

Assay [6] can be described thus: qHTS assay to identify small molecule agonists of the estrogen related receptor signaling pathway with the pleiotropic PPARgamma coactivator (PGC) (AID 1224823). Note: potency is the fitted concentration of half-maximal effect. In short, it runs like this: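 Luminescence from One-Glo reagent (30 min, room temperature) was read after 18 h compound treatment at 37 C of PGC/ERR cells plated 6 h beforehand; compounds delivered in DMSO by pin tool.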

Molecules are shown by their SMILES. Inconclusive results are not listed. The source made the active and inactive calls. Unless noted, calls come from the whole dose curve; as a rule, active = well fitted curve in the direction sought with a large enough effect in the repeat runs; inconclusive = weak or mixed curves; inactive = no such curve, though single readings can be large; an effect the other way counts as inactive or inconclusive.

In the case of `CN1CCc2cc(Cl)c(O)cc2[C@@H](c2ccccc2)C1`, the Potency entry in assay [1], in assay [2], in assay [3], in assay [4], in assay [5] and in assay [6] was “inactive” throughout.

Consider `c1ccc2nc(C3=NCCN3)ccc2c1`, for which the Potency result in assay [1], in assay [2], in assay [3], in assay [4], in assay [5] and in assay [6] was “inactive” in each case.

As for `NCCCCC(=O)O`, the Potency entry in assay [1], in assay [2], in assay [3], in assay [4], in assay [5] and in assay [6] was “inactive” throughout.

Regarding `N=C(N)SCCN`, the Potency entry in assay [1], in assay [2], in assay [3], in assay [4], in assay [5] and in assay [6] was “inactive” throughout.

Regarding `NC(N)=N[C@@H](CCC(=O)O)C(=O)O`, the Potency entry in assay [1], in assay [2], in assay [3], in assay [4], in assay [5] and in assay [6] was “inactive” throughout.

Regarding `NCCCC(=O)O`, the Potency result in assay [1], in assay [2], in assay [3], in assay [4], in assay [5] and in assay [6] was “inactive” each time.

With `C[C@@H](c1ncncc1F)[C@](O)(Cn1cncn1)c1ccc(F)cc1F`, the Potency result in assay [1], in assay [2], in assay [3], in assay [4], in assay [5] and in assay [6] was “inactive” throughout.

Take `C[C@@H](NCCc1ccc(O)cc1)[C@@H](O)c1ccc(O)cc1`: the Potency entry in assay [1], in assay [2], in assay [3], in assay [4], in assay [5] and in assay [6] was “inactive” in each case.

On to `CC(=O)N[C@@H](Cc1c[nH]c2ccccc12)C(=O)OCc1cc(C(F)(F)F)cc(C(F)(F)F)c1`, for which the Potency entry in assay [1], in assay [2], in assay [3], in assay [4], in assay [5] and in assay [6] was “inactive” each time.

Regarding `O=[N+]([O-])c1cccc2cn[nH]c12`, the Potency result in assay [1], in assay [2], in assay [3], in assay [4], in assay [5] and in assay [6] was “inactive” each time.

With `O=C(O)c1cc(=O)c2c(Cl)cc(Cl)cc2[nH]1`, the Potency result in assay [1], in assay [2], in assay [3], in assay [4], in assay [5] and in assay [6] was “inactive” each time.

As for `OC[C@H]1O[C@@H](n2cnc3c(NC4CCCCC4)ncnc32)[C@H](O)[C@@H]1O`, the Potency result in assay [1], in assay [2], in assay [3], in assay [4] and in assay [5] was “inactive” in each case. The Potency in assay [6] is 8.74 µM (active).

With `CS(=O)(=O)c1ccc(-n2nc(C(F)(F)F)cc2-c2ccc(F)cc2)cc1`, the Potency entry in assay [1], in assay [2], in assay [3], in assay [4], in assay [5] and in assay [6] was “inactive” in each case.

For `Brc1c(Br)c(Br)c2n[nH]nc2c1Br`, the Potency entry in assay [1], in assay [3], in assay [5] and in assay [6] was “inactive” each time. Moreover, the figures for the Potency in assay [2] and in assay [4] were 22 µM (active) and 21.1 µM (active), respectively.

As for `O=C(O)/C(=C/c1c(C(=O)O)[nH]c2cc(Cl)cc(Cl)c12)c1ccccc1`, the Potency result in assay [1], in assay [2], in assay [3], in assay [4], in assay [5] and in assay [6] was “inactive” each time.

Regarding `O=c1[nH]ccc2c(O)cccc12`, the Potency result in assay [1], in assay [2], in assay [3], in assay [4], in assay [5] and in assay [6] was “inactive” in each case.

Regarding `O=c1cc(-c2ccccc2)oc2c(O)c(O)ccc12`, the Potency entry in assay [1], in assay [2], in assay [3], in assay [4], in assay [5] and in assay [6] was “inactive” throughout.

For the compound `O=C(O)c1cc2cc(Cc3cccnc3)ccc2o1`, the Potency result in assay [1], in assay [2], in assay [3], in assay [4], in assay [5] and in assay [6] was “inactive” throughout.

As to `N[C@H](CO)C(=O)O`, the Potency result in assay [1], in assay [2], in assay [3], in assay [4], in assay [5] and in assay [6] was “inactive” in each case.

As to `O=C(O)c1cc(=O)c2ccccc2[nH]1`, the Potency entry in assay [1], in assay [2], in assay [3], in assay [4], in assay [5] and in assay [6] was “inactive” in each case.

Consider `O=c1[nH]c(=O)c2nc3ccccc3nc2[nH]1`, for which the Potency entry in assay [1], in assay [2], in assay [3], in assay [4], in assay [5] and in assay [6] was “inactive” each time.

Consider `COc1ccc(-c2cc3ncc(C)n3c(Nc3ncccc3C(N)=O)n2)cc1OC`, for which the Potency entry in assay [1], in assay [3], in assay [5] and in assay [6] was “inactive” in each case. The Potency is 2.87 µM (active) in assay [2] and 2.37 µM (active) in assay [4].

Take `CN(CC[C@@H](Oc1ccc(C(F)(F)F)cc1)c1ccccc1)CC(=O)O`: the Potency entry in assay [1], in assay [2], in assay [3], in assay [4], in assay [5] and in assay [6] was “inactive” in each case.

With `NC/C=C\C(=O)O`, the Potency result in assay [1], in assay [2], in assay [3], in assay [4], in assay [5] and in assay [6] was “inactive” throughout.

For `CCCn1c(=O)c2[nH]c(-c3ccc(S(=O)(=O)O)cc3)nc2n(CCC)c1=O`, the Potency result in assay [1], in assay [2], in assay [3], in assay [4], in assay [5] and in assay [6] was “inactive” throughout.

On to `CCCCCCC/C=C\CCCCCCCCC(=O)O`, for which the Potency entry in assay [1], in assay [2], in assay [3], in assay [4], in assay [5] and in assay [6] was “inactive” throughout.

Regarding `COc1cc(CNC(=O)CCCCCCC(C)C)ccc1O`, the Potency result in assay [1], in assay [2], in assay [3], in assay [4], in assay [5] and in assay [6] was “inactive” each time.

`N#C/C(=C\c1ccc(O)c(O)c1)C(=O)c1ccc(O)c(O)c1`: the Potency entry in assay [1], in assay [2], in assay [3], in assay [4], in assay [5] and in assay [6] was “inactive” each time.

For `CC(=O)NC[C@H]1CN(c2ccc(N3CCOCC3)c(F)c2)C(=O)O1`, the Potency result in assay [1], in assay [2], in assay [3], in assay [4], in assay [5] and in assay [6] was “inactive” each time.

In the case of `CCCOC(=O)c1c(-c2ccccc2)nc(CC)c(C(=O)SCC)c1CCC`, the Potency entry in assay [1], in assay [2], in assay [3], in assay [4], in assay [5] and in assay [6] was “inactive” each time.
